Source: PubChem BioAssay (NCATS)
Values joined by “and” are separate entries in the source; they are usually repeats but may differ in a detail not shown here. Equal values may be shown once. Records with an inconclusive call do not appear. Active and inactive are the calls of the source. Unless noted, the call rests on the fitted dose curve; in most records, active means well fitted inhibition curve with a large enough effect; inconclusive means small, poorly fitted or top-dose-only effect; inactive means flat fitted curve, though single readings scatter.

Key:
[1] = molecular target: Glucocorticoid receptor (Homo sapiens) (UniProt P04150); test: GR-EFC Redistribution (AID 451; calls by dose curve; further: potency means the concentration at half of the fitted maximal effect); details: CHO-K1 GR-EFC translocation, beta-gal luminescence, 2 h
Glucocorticoid receptor (Homo sapiens), sequence (P04150 whole entry, looked up, the tested form may be a part): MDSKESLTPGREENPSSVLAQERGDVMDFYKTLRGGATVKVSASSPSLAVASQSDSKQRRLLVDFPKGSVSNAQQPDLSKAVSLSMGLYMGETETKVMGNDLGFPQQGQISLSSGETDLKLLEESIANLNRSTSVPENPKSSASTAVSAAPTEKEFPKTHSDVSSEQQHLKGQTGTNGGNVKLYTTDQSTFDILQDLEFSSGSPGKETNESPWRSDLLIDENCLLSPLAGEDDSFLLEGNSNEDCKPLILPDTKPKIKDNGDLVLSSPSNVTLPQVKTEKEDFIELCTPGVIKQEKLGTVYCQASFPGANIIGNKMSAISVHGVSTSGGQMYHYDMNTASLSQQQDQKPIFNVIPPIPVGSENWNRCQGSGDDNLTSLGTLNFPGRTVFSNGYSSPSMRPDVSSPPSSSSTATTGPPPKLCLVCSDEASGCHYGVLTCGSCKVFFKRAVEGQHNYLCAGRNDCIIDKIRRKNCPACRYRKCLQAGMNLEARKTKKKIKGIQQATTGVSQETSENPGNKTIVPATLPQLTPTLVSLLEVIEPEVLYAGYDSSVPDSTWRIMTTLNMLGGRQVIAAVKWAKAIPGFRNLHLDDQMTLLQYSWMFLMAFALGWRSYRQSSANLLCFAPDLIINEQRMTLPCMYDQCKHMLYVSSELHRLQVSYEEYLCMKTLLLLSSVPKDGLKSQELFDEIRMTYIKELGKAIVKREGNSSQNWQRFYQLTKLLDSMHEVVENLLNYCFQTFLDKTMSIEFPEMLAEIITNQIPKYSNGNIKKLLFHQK
Summary of the method: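 CHO-K1 cells expressing nuclear EA and GR-ED fragments of b-gal; compounds titrated up to 46 uM final, 2 h at 37 C. GR nuclear translocation read as complemented b-gal luminescence after 1 h RT detection.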

[2] = molecular target: Mitogen-activated protein kinase 10 (Mus musculus) (UniProt Q61831); test: JNK3 AlphaScreen Assay (AID 530; active means well fitted curve in either direction with a large enough effect, not every such curve was filed as active;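 further: kinase came from lysate of stimulated human HepG2 cells; signal reports phosphorylation of biotinylated GST-cJun 1-79 at Ser73 with 10 µM ATP; on the % scale 0 is the no-effect control and ±100 the full control effect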); details: JNK3 lysate, c-Jun phosphorylation; series mostly up to 25.6 µM
Summary of the method: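 Pre-activated (IL-1β/TNFα) JNK3 in HepG2 lysates phosphorylates biotin-GST-cJun(1-79), 10 uM ATP; anti-phospho-cJun(Ser73) AlphaScreen read at room temperature, pH 7.6 Tris buffer. Compounds pre-incubated 15 min as titrations.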

[3] = qHTS Assay for Lipid Storage Modulators (AID 1519; calls by dose curve; on activity change, negative = inhibition: on the % scale 0 is the no-effect control and ±100 the full control effect); details: Drosophila S3 cells, BODIPY lipid droplet/cell ratio, laser cytometry, cells loaded with oleic acid
Summary of the method: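 Cells seeded at 5,000 per well were treated with compounds over a concentration series and loaded with oleic acid (400 uM, as added). Lipid droplet fluorescence (488 nm excitation, 500-530 nm channel) was read by laser-scanning cytometry and normalized to 20 uM Triacsin C.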

[4] = molecular target: Luciferin 4-monooxygenase (Photinus pyralis) (UniProt P08659); test: Biochemical firefly luciferase enzyme assay for NPC (AID 624030);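 further: purified P. pyralis luciferase at 10 nM with luciferin and ATP substrate; 0% = DMSO and -100% = full luciferase inhibition by PTC124 control; nearly all actives have a fitted effect of over 70% in size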; details: purified P. pyralis luciferase, luminescence, 5 min; series mostly up to 24.9 µM
Luciferin 4-monooxygenase (Photinus pyralis), sequence (P08659 whole entry, looked up): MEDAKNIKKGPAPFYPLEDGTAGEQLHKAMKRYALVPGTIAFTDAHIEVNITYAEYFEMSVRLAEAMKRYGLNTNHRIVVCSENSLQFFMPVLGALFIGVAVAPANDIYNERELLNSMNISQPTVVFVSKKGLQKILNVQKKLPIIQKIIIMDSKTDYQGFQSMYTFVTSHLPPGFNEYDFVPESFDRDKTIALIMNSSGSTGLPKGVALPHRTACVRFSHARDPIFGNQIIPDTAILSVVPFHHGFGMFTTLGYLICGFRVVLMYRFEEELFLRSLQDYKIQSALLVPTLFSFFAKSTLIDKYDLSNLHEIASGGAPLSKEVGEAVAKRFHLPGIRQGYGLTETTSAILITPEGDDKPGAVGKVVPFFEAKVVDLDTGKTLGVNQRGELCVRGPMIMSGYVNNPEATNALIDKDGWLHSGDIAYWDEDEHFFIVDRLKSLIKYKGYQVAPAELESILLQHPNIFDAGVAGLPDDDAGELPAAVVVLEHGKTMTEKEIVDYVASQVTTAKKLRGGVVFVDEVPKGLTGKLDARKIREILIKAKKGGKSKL
Summary of the method: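 Purified P. pyralis luciferase at 10 nM in 50 mM Tris Acetate (final), luminescence read within 5 minutes of enzyme addition to compounds. Activity normalised to PTC124 versus DMSO; concentration-response curves classed by r2, magnitude and activity.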

[5] = qHTS profiling for inhibitors of Plasmodium falciparum proliferation (AID 504749); further: nearly all actives have a fitted effect of over 60% in size; further: potency means the concentration at half of the fitted maximal effect;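 on activity, negative = inhibition: 0% = DMSO vehicle and full inhibition = artemisinin control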; details: P. falciparum in erythrocytes, SYBR Green DNA, 72 h; at 12.8 µM (top of the series); parasite line A
Summary of the method: (§1)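 P. falciparum-infected erythrocytes (0.3% parasitemia, 2.5% hematocrit) incubated with compound 72 h at 37 C, 5% CO2. Parasite DNA detected by SYBR Green after lysis, overnight at room temperature; normalised to 0.29 uM artemisinin and DMSO.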

3D7 = test: as above; details: P. falciparum in erythrocytes, SYBR Green DNA, 72 h; series mostly up to 12.8 µM
Summary of the method: as §1

C2A = test: as above; details: P. falciparum in erythrocytes, SYBR Green DNA, 72 h; series mostly up to 12.8 µM
Summary of the method: as §1

CP217 = test: as above; details: P. falciparum in erythrocytes, SYBR Green DNA, 72 h; series mostly up to 12.8 µM
Summary of the method: as §1

CP237 = test: as above; details: P. falciparum in erythrocytes, SYBR Green DNA, 72 h; series mostly up to 12.8 µM
Summary of the method: as §1

CP238 = test: as above; details: P. falciparum in erythrocytes, SYBR Green DNA, 72 h; series mostly up to 12.8 µM
Summary of the method: as §1

CP252 = test: as above; details: P. falciparum in erythrocytes, SYBR Green DNA, 72 h; series mostly up to 12.8 µM
Summary of the method: as §1

CP291 = test: as above; details: P. falciparum in erythrocytes, SYBR Green DNA, 72 h; series mostly up to 12.8 µM
Summary of the method: as §1

CP297 = test: as above; details: P. falciparum in erythrocytes, SYBR Green DNA, 72 h; series mostly up to 12.8 µM
Summary of the method: as §1

ECU = test: as above; details: P. falciparum in erythrocytes, SYBR Green DNA, 72 h; series mostly up to 12.8 µM
Summary of the method: as §1

PC26 = test: as above; details: P. falciparum in erythrocytes, SYBR Green DNA, 72 h; series mostly up to 12.8 µM
Summary of the method: as §1

SC27B = test: as above; details: P. falciparum in erythrocytes, SYBR Green DNA, 72 h; series mostly up to 12.8 µM
Summary of the method: as §1

[6] = molecular target: 3',5'-cyclic-AMP phosphodiesterase 4B (Homo sapiens) (UniProt Q07343); test: qHTS Assay for Inhibitors of PDE-IV (AID 607; active means well fitted activation curve with a large enough effect in the main read-out, with a control signal flat, not every such curve was filed as active; further: % of control where 0% means no effect); details: HEK293 ACTOne CNG channel cells, membrane potential fluorescence; series mostly up to 22.9 µM
3',5'-cyclic-AMP phosphodiesterase 4B (Homo sapiens), sequence (Q07343 whole entry, looked up): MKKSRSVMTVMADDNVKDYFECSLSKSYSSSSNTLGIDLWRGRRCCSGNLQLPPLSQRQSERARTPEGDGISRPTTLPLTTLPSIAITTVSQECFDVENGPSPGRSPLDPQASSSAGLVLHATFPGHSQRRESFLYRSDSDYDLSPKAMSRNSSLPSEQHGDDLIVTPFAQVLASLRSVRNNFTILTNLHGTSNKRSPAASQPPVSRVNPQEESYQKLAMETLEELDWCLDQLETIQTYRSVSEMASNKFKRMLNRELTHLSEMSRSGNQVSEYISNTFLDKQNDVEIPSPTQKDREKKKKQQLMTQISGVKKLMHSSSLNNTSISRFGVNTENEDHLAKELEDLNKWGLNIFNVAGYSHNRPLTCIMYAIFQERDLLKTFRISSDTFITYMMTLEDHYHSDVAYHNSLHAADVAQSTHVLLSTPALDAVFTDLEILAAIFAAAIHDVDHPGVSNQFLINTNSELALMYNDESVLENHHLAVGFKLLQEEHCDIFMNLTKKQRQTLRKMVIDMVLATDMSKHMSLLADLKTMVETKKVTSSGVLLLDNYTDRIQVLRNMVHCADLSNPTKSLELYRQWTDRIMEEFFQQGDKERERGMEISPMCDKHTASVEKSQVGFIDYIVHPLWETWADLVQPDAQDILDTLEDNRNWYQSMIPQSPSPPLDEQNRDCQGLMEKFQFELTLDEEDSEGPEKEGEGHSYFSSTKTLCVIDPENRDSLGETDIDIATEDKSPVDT
Summary of the method: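 ACTOne HEK293 cells carry a modified cAMP-gated CNG channel and express endogenous PDE4; plated 1000 cells/well, compounds up to 22.9 uM final. Membrane-potential dye fluorescence (ex 535/em 590) was read; parental cells received 10 uM forskolin + 100 uM RO 20-1724.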

[7] = molecular target: Ubiquitin carboxyl-terminal hydrolase 1 (Homo sapiens) (UniProt O94782); test: Inhibitors of USP1/UAF1: Pilot qHTS (AID 504865); details: purified USP1/UAF1, Ub-rhodamine cleavage fluorescence; series mostly up to 114 µM; further: nearly all actives have a fitted effect of over 35% in size; further: potency means the concentration at half of the fitted maximal effect;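 on activity change, negative = inhibition: rhodamine fluorescence freed from ubiquitin-rhodamine substrate followed over time; top concentration of the series differs between compounds; on the % scale 0 is the no-effect control and ±100 the full control effect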
Ubiquitin carboxyl-terminal hydrolase 1 (Homo sapiens), sequence (O94782 whole entry, looked up): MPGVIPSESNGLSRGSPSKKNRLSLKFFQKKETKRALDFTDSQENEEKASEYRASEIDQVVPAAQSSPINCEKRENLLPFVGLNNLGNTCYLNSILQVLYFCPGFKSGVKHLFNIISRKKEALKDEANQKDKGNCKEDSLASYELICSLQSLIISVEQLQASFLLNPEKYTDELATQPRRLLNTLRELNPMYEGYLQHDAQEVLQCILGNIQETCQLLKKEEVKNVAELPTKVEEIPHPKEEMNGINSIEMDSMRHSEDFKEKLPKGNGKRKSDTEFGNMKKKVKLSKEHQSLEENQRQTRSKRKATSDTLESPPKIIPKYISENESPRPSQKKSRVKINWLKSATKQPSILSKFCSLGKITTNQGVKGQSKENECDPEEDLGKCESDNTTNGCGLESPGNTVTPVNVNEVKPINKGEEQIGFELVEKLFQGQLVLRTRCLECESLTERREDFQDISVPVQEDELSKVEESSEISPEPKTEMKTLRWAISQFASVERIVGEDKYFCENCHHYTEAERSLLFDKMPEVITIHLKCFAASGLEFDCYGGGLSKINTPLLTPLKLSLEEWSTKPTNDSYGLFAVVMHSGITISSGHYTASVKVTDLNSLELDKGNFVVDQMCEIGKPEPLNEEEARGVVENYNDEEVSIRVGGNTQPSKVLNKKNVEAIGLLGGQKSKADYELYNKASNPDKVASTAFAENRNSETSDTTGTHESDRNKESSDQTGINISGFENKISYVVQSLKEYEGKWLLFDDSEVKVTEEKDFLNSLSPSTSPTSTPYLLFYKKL
Summary of the method: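 Kinetic fluorescence assay: 1nM USP1/UAF1, 15 min compound preincubation, then 150nM Ub-Rho; 480/540 nm.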

HB3 = test: qHTS profiling for inhibitors of Plasmodium falciparum proliferation (AID 504749); further: nearly all actives have a fitted effect of over 60% in size; further: potency means the concentration at half of the fitted maximal effect;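 on activity, negative = inhibition: 0% = DMSO vehicle and full inhibition = artemisinin control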; details: P. falciparum in erythrocytes, SYBR Green DNA, 72 h; series mostly up to 12.8 µM
Summary of the method: as §1

[8] = measured here: cell count channel max response
[9] = measured here: lipid channel max response

CCC(C)(C)C(=O)O[C@@H]1C[C@H](C)C=C2C=C[C@H](C)[C@@H](CC[C@H]3C[C@@H](O)CC(=O)O3)[C@H]21
inactive: Potency [1] > 20.6 µM | Potency [2] | activity change, negative = inhibition ([3]; at 25.7 µM (top of the series)) -9.23% | Potency [4] | activity, negative = inhibition [5] -15.1% | Potency (3D7) | Potency (C2A) | Potency (CP217) | Potency (CP237) | Potency (CP238) | Potency (CP252) | Potency (CP291) | Potency (CP297) | Potency (ECU) | Potency (PC26) | Potency (SC27B)
-10.9%: max response [3, 8]
-20.7%: max response [3, 9]

O=C(O)[C@@H]1[C@@H]2C[C@H]3c4[nH]c5ccccc5c4CCN3C[C@@H]2CC[C@@H]1O
-6.11%: max response [3, 9]
-6.3%: max response [3, 8]
active: Potency [7] 28.2 µM
inactive: Potency [1] > 20.6 µM and > 46 µM | Potency [2] | outcome [6] | activity change, negative = inhibition ([3]; at 25.7 µM (top of the series)) 0.95% | Potency [4] | Potency (3D7) | Potency (HB3) | Potency (PC26) | Potency (SC27B)

CC(C)(C)NC(=O)[C@@H]1C[C@H]2CCCC[C@@H]2CN1C[C@H](O)[C@H](Cc1ccccc1)NC(=O)[C@@H](CC(N)=O)NC(=O)c1ccc2ccccc2n1
inactive: Potency [1] > 20.6 µM | Potency [2] | outcome [6] | activity change, negative = inhibition ([3]; at 25.7 µM (top of the series)) -0.923%
1.41%: max response [3, 8]
-0.968%: max response [3, 9]

C/C(=C\CNc1ncnc2nc[nH]c12)CO
4.12%: max response [3, 8]
3.25%: max response [3, 9]
inactive: Potency [1] > 46 µM | Potency [2] | outcome [6] | activity change, negative = inhibition ([3]; at 57.5 µM (top of the series)) -1.3%

COC(=O)[C@@H]1[C@@H]2C[C@H]3c4[nH]c5cc(OC)ccc5c4CCN3C[C@@H]2C[C@H](OC(=O)/C=C\c2cc(OC)c(OC)c(OC)c2)[C@H]1OC
-4.11%: max response [3, 8]
inactive: Potency [1] > 20.6 µM | outcome [6] | activity change, negative = inhibition ([3]; at 25.7 µM (top of the series)) -1.81% | Potency [7] | Potency [4]
active: Potency (CP217) 3.55 µM | Potency (PC26) 6.42 µM
-3.85%: max response [3, 9]
